From PubChem BioAssay
The source made the active and inactive calls.

What was measured:
[1] = binders of probe aFSTL3 on microarray, primary screen, stem cell growth factor project, biochemical, small-molecule microarray, fluorescence 635/667 (AID 1064); conditions: higher = more signal;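 also: measures binding of the biotinylated anti-FSTL3 antibody to printed compounds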
[2] = binders from COS7 lysate, DM2A8 probe, primary screen, torsin A project, cell lysate, small-molecule microarray, fluorescence 635/667 (AID 1065); conditions: higher = more signal, COS7 lysate expressing mutant human TOR1A
[3] = binders of probe aFGF2 on microarray, primary screen, stem cell growth factor project, biochemical, small-molecule microarray, fluorescence 635/667 (AID 1067); conditions: higher = more signal;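 also: measures binding of biotinylated aFGF2 protein to printed compounds on slides; z-score merges feature fluorescence and signal-to-noise across triplicate slides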
[4] = binders of probe aFGF10 on microarray, primary screen, stem cell growth factor project, biochemical, small-molecule microarray, fluorescence 635/667 (AID 1071); conditions: higher = more signal;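 also: score merges 667 nm spot intensity and signal to noise from triplicate slides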
[5] = biological target: Neurogenic locus notch homolog protein 2 (Homo sapiens) (UniProt Q04721); assay: Notch2 binders on small-molecule microarrays, primary screen, biochemical, small-molecule microarray, 635 nm fluorescence, stem cell growth factors (AID 1073); conditions: Notch2 binding, higher = more signal
Sequence of Neurogenic locus notch homolog protein 2 (Homo sapiens) (Q04721 whole entry, looked up, canonical isoform): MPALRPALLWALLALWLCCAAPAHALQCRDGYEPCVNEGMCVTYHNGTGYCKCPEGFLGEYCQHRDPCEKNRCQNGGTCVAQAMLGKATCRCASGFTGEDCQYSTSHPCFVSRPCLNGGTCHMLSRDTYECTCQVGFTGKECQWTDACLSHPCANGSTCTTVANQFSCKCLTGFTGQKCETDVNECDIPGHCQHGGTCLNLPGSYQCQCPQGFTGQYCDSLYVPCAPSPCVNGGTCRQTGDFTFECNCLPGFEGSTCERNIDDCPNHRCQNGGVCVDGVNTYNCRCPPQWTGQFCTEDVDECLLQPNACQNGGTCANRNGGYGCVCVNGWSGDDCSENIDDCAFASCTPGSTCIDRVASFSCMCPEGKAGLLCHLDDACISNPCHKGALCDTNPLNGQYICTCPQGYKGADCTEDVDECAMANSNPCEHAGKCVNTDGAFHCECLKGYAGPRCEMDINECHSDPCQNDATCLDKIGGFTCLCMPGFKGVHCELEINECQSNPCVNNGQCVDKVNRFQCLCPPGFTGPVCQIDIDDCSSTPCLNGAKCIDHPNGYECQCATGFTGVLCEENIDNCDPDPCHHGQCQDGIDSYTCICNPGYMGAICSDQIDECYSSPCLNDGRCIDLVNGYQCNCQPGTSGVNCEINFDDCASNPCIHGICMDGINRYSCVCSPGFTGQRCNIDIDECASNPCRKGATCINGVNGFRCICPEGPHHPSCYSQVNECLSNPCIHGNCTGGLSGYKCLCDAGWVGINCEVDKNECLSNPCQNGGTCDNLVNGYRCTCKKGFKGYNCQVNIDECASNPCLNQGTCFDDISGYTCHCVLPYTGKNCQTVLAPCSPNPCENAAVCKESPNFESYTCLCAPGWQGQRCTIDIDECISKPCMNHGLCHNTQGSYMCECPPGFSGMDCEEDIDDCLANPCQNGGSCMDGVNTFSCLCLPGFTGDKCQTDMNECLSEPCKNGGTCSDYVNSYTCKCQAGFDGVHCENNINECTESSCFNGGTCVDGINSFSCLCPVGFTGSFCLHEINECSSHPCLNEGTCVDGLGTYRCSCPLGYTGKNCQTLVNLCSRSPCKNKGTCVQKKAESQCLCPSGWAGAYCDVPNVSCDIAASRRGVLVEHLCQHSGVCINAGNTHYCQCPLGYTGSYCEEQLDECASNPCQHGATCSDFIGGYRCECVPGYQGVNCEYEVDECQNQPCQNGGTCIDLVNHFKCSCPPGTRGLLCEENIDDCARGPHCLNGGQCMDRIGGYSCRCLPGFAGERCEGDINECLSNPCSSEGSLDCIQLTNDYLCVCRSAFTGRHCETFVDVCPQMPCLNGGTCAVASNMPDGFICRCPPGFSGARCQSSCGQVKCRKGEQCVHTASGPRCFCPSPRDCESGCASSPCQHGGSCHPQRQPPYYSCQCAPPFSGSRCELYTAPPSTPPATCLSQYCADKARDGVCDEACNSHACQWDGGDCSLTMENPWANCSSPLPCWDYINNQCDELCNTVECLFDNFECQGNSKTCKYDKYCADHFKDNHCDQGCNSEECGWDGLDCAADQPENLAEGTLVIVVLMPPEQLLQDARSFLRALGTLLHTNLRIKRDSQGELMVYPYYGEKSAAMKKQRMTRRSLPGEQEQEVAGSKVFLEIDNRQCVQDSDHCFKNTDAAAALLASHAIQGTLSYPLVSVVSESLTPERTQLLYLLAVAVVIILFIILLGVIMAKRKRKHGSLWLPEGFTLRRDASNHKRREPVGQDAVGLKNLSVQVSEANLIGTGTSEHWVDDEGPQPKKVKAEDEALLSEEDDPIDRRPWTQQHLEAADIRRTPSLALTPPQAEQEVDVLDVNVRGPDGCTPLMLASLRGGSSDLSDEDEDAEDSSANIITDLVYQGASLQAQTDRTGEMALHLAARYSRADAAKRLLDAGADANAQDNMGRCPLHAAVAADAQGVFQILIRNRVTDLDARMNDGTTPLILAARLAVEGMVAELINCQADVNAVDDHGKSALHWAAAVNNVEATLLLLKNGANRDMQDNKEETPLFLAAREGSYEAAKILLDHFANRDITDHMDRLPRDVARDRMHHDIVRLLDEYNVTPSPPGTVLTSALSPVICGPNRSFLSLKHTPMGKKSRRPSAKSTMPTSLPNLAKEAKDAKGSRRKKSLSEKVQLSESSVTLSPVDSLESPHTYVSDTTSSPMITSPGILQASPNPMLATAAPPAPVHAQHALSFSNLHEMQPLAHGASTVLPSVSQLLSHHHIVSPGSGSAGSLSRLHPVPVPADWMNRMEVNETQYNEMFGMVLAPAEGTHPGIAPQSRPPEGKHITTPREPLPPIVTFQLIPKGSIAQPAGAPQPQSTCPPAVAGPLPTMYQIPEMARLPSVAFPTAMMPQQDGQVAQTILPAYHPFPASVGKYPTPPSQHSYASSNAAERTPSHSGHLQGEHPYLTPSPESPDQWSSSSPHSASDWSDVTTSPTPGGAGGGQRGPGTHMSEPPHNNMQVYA

[6] = biological target: Pro-neuregulin-1, membrane-bound isoform (Homo sapiens) (UniProt Q02297); assay: NRG1 binders on small-molecule microarrays, primary screen, psychiatric disease protein project, biochemical, small-molecule microarray, fluorescence 635/667 (AID 1075); conditions: NRG1 binding, 635 nm fluorescence, higher = more signal;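 also: score combines 667 nm spot fluorescence with signal to noise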
[7] = system: Neuregulin-1 EGF-like domain; assay: binders of neuregulin-1 EGF-like domain, primary screen, biochemical, small-molecule microarray, 635 nm fluorescence (AID 1081); conditions: small-molecule microarray binding, higher = more signal;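 also: binding of the protein to compounds printed on small-molecule microarray slides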
[8] = FRG1 promoter luciferase signal modulators, primary screen, FRG1 inhibition for FSHD, cell-based, C2C12 myotubes, firefly/Renilla luciferase, luminescence (AID 1084); conditions: higher = more signal, called active from +8 up or from −8 down
[9] = binders of probe aFST on microarray, primary screen, stem cell growth factor project, biochemical, small-molecule microarray, fluorescence 635/667 (AID 1086); conditions: higher = more signal;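 also: score merges 667 nm fluorescence with signal-to-noise of each printed compound spot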
[10] = binders of probe aHhip on microarray, primary screen, stem cell growth factor project, biochemical, small-molecule microarray, fluorescence 635/667 (AID 1087); conditions: higher = more signal;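 also: score merges spot fluorescence at 667nm with spot signal to noise ratio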
[11] = system: PRMT1 (protein arginine N-methyltransferase 1); assay: PRMT1 binders on small-molecule microarrays, primary screen, biochemical, small-molecule microarray, 635 nm fluorescence (AID 1088); conditions: small-molecule microarray binding, higher = more signal;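 also: binding of Prmt1 protein to compounds spotted on small-molecule microarray slides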
[12] = yeast growth modulation, basal conditions, primary screen, YJM789 clinical isolate, OD600, 24 h (AID 1089);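 also: growth of clinical yeast isolate S. cerevisiae YJM 789 seeded 1000 cells per well; test concentration not given here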; conditions: S. cerevisiae YJM789 growth, higher = more signal, called active from +8 up or from −8 down
[13] = fission yeast growth modulation, primary screen, strain 972, OD600, 24 h, no modulator (AID 1090);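 also: basal condition with compound alone and no growth modifier present; test concentration not given here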; conditions: S. pombe 972 growth, higher = more signal, called active from +8 up or from −8 down
[14] = S. cerevisiae growth modulation with rapamycin, primary screen, strain BY4716, OD600, 96 h (AID 1091); conditions: higher = more signal, called active from +8 up or from −8 down; also: test concentration not given here
[15] = biological target: Torsin-1A-interacting protein 2 (Homo sapiens) (UniProt Q8NFQ8); assay: LULL1 binders on small-molecule microarray, primary screen, cell lysate, human LULL1 lysate, 635/667 nm fluorescence (AID 1092); conditions: hLULL1 lysate binding, 635 nm fluorescence, higher = more signal;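 also: probe is lysate of COS7 cells overexpressing human LULL1; score merges per-feature 667 nm fluorescence with signal-to-noise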
[16] = E. coli growth modulation, two-sided OD650, primary screen, E. coli filamentation project, strain DRC41, 24 h (AID 1093); conditions: OD650, 24 h, higher = more signal, called active from +8 up or from −8 down;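 also: MC1000 strain lacking acrAB efflux and sulA so SOS filamentation is blocked; test concentration not given here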
[17] = small-molecule microarray binders of probe aLefty2, primary screen, biochemical, biotinylated probe, 635/667 nm fluorescence (AID 1094); conditions: higher = more signal;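 also: score merges spot fluorescence near 667 nm with spot signal-to-noise ratio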
[18] = system: Noggin (protein binding on small-molecule microarray); assay: Noggin binders on small-molecule microarray, primary screen, biochemical, 635/667 nm fluorescence (AID 1095); conditions: 635 nm fluorescence, higher = more signal;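 also: score merges 667 nm feature fluorescence with signal to noise over triplicate slides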
[19] = biological target: Neurogenic locus notch homolog protein 3 (Homo sapiens) (UniProt Q9UM47); assay: NOTCH3 binders on small-molecule microarray, primary screen, biochemical, 635/667 nm fluorescence (AID 1096); conditions: NOTCH3 binding, 635 nm fluorescence, higher = more signal
Sequence of Neurogenic locus notch homolog protein 3 (Homo sapiens) (Q9UM47 whole entry, looked up): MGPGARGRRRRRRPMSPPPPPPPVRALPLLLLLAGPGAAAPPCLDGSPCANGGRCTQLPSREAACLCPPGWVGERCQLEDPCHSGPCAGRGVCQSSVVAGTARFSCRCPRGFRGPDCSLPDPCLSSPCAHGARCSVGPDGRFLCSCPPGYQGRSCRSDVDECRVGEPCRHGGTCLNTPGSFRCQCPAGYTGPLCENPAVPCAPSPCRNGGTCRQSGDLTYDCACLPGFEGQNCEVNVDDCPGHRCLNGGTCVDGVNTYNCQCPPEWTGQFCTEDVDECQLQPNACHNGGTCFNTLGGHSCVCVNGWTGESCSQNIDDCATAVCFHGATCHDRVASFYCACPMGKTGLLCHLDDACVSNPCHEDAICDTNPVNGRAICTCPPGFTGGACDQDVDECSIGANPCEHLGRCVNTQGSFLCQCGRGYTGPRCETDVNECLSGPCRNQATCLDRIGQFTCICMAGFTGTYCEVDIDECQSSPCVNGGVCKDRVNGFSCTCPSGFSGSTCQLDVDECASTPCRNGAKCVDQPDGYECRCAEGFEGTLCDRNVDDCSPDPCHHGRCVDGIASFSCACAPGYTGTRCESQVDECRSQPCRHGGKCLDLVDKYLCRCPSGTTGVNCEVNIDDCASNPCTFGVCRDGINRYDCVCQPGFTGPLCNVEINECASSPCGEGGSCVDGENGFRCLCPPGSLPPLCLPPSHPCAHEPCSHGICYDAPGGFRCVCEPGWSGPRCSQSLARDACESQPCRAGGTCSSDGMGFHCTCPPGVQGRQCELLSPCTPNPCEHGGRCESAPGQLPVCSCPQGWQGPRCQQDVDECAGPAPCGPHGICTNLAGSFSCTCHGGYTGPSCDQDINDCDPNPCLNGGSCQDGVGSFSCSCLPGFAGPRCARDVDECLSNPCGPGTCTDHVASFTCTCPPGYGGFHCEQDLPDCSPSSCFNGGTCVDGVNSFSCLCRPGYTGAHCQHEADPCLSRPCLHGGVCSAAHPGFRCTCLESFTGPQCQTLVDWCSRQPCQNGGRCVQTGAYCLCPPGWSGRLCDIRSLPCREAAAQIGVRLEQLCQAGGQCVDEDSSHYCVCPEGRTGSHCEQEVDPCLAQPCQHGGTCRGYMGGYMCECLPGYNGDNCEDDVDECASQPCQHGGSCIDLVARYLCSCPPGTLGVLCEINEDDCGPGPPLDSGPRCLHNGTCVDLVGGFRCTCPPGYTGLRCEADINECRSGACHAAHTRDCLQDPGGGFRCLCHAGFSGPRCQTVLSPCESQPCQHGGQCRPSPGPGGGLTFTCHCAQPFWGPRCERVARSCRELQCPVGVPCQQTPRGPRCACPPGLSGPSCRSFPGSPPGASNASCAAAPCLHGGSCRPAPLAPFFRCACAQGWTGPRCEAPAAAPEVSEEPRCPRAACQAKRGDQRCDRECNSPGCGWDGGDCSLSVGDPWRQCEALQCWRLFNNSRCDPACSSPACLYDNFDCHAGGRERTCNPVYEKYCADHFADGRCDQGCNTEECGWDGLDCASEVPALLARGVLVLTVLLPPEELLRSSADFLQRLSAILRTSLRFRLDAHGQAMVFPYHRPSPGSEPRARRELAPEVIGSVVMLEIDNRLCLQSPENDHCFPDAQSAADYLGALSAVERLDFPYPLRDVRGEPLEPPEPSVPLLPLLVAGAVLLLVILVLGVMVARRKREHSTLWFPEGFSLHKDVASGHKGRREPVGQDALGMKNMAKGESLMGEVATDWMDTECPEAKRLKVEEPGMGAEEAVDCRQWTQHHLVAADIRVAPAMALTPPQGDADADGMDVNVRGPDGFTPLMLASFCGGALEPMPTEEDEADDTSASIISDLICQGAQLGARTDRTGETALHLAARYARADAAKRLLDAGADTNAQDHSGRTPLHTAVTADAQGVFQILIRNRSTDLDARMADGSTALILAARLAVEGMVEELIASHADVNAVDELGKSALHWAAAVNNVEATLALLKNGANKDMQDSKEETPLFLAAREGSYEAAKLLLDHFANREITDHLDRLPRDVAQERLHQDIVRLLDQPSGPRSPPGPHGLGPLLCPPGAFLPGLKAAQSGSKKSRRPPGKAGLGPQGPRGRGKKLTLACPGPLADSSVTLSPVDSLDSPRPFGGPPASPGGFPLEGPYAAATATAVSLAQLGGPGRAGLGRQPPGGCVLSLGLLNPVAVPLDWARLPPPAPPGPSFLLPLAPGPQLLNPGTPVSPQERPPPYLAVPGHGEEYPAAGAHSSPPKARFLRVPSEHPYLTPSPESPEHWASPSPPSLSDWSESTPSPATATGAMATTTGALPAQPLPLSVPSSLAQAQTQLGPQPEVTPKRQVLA

[20] = small-molecule microarray binders of probe aEGFR, primary screen, biochemical, biotinylated probe, 635/667 nm fluorescence (AID 1097); conditions: higher = more signal;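 also: probe is a biotinylated anti-EGFR antibody binding compounds printed on slides; score combines fluorescence near 667 nm and signal to noise of each spot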

Row | Structure (SMILES) | composite z-score [1] | composite z-score [2] | composite z-score [3] | composite z-score [4] | composite z-score [5] | composite z-score [6] | composite z-score [7] | z-score [8] | composite z-score [9] | composite z-score [10] | composite z-score [11] | z-score [12] | z-score [13] | z-score [14] | composite z-score [15] | z-score [16] | composite z-score [17] | composite z-score [18] | composite z-score [19] | composite z-score [20]
1 | CCCC[C@@H]1C[C@H]1[C@@H](NC(=O)c1ccco1)c1ccccc1C(F)(F)F | 2.82 | -0.108 | 0.806 | 0.0033 | 0.967 | 0.382 | -0.226 | 0.792 (inactive) | 2.87 | 3.61 | -0.191 | 0.493 (inactive) | 1.13 (inactive) | -0.0491 (inactive) | 1.53 | -0.763 (inactive) | 1.36 | -0.339 | 0.453 | 0.856
2 | O=C1c2ccccc2[C@](Cc2ccccc2I)(C(=O)NCC(F)(F)F)[C@H](c2ccc(CO)cc2)N1Cc1ccccc1Cl | -0.266 | 0.0347 | 0.0069 | 0.106 | 0.95 | 1.74 | 1.28 | -1.05 (inactive) | 0.748 | 0.0373 | 1.53 | -0.893 (inactive) | -1.09 (inactive) | -1.29 (inactive) | 3 | -0.267 (inactive) | -0.0283 | 0.496 | 0.958 | -0.0409
3 | CC[C@@H]1C=C(C(=O)O)[C@H](c2ccc(Br)cc2)N1S(=O)(=O)c1ccc(C)cc1 | 0.191 | 0.0963 | 0.0746 | 0.638 | 1.26 | 1.93 | 0.503 | -1.18 (inactive) | 0.614 | 0.141 | 0.399 | -0.564 (inactive) | 0.794 (inactive) | -0.535 (inactive) | 2.7 | -0.319 (inactive) | 0.295 | 0.37 | 0.481 | -0.0512
4 | C=CCN1C(=O)[C@]2(O[C@H](CCn3cc([C@H](O)c4ccccc4)nn3)[C@@H]([Si](C)(C)c3ccc(OC)cc3)[C@@H]2C)c2ccccc21 | 0.202 | -0.602 | -0.0894 | -0.264 | -0.439 | 0.093 | -0.0113 | -0.356 (inactive) | -0.366 | -0.264 | 0.267 | -1.25 (inactive) | 0.0123 (inactive) | -0.198 (inactive) | 0.41 | -0.68 (inactive) | -0.113 | -0.308 | 0.183 | -0.145
5 | C=CCOC(=O)[C@H]1[C@@H]2C(=O)O[C@@H](c3ccccc3)[C@@H](c3ccccc3)N2[C@@H](c2ccc(OCCOC(=O)[C@H]3C[C@H]4C(=O)N[C@@H](CCCCNC(C)=O)C(=O)N4[C@H]3c3cccc(OCCO)c3)cc2)[C@]12C(=O)Nc1ccccc12 | -0.0212 | 1 | -0.0723 | 0.732 | 0.279 | 0.786 | 1.11 | 1.12 (inactive) | -0.047 | -0.0994 | 1.55 | 0.17 (inactive) | 1.11 (inactive) | 2.59 (inactive) | 3.05 | 0.272 (inactive) | -0.0865 | 0.664 | 0.879 | -0.0996
